Experimental findings from PubChem BioAssay AID1851 (National Center for Advancing Translational Sciences (NCATS), 2009) are described below.

Hit rate of the full screen: of about 16,000 compounds, about 5,700 (36%) were called active. Inconclusive results (about 24%) are left out. The call rests on the fitted dose curve; in most records, active means well fitted curve in the direction sought with a large enough effect; inconclusive means small, poorly fitted or top-dose-only effect, or effect the other way; inactive means no such curve, though single readings can be large or run the other way. Some of the results follow.

As a reminder, the AC50 is the concentration at which the activity in the assay is half-maximal.
On the % scale 0 is the no-effect control and ±100 the full control effect.

For the assay, the target named is Cytochrome P450 1A2 (Homo sapiens) (UniProt P05177). As to the kind of experiment: Cytochrome panel assay with activity outcomes. As to conditions: recombinant CYP, pro-luciferin dealkylation, luminescence, p450-cyp1a2; series mostly up to 57.1 µM.
Chain of Cytochrome P450 1A2 (Homo sapiens) (P05177 whole entry, looked up): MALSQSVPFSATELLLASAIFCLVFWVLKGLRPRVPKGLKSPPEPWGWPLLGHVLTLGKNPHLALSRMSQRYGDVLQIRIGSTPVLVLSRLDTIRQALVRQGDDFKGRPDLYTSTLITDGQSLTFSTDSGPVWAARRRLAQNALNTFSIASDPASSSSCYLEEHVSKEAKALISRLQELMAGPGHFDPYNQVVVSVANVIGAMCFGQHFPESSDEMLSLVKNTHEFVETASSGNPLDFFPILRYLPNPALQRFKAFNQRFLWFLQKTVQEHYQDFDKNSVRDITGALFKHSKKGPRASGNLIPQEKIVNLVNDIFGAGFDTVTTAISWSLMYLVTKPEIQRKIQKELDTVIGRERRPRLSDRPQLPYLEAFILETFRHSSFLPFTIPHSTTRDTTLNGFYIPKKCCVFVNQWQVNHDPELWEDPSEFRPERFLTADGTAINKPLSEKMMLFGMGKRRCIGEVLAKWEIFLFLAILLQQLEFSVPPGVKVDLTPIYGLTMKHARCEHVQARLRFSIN
On to `Cc1nc(SC2CC(=O)N(c3ccc([N+](=O)[O-])cc3)C2=O)nc2c1CCCC2` (centres undefined), for which the AC50 entry is “inactive”. On the same count and under the same terms, to `CCCCN1CCCC[C@H]1C(=O)Nc1c(C)cccc1C` belongs 5010 nM (active).

In the case of `Cc1ccc(C)n1C(Cc1ccccc1)C(=O)O` (centres undefined), the activity, negative = inhibition was 6.11% [at 11.4 µM] (inactive). Take `CCOC(=O)c1cnc2ccc(C)cc2c1Sc1ccccc1C(=O)OC`: the AC50 is 3550 nM (active). On the same count and under the same terms, for `COCCn1c(=O)c(-c2cccs2)nc2cnc(Oc3ccccc3)nc21` the value was 2000 nM (active); for `CN(C)c1ccc(-c2cc(N(C)Cc3ccco3)ncn2)cc1`, 316 nM (active). The same measure, in the same setting: to `COc1ccccc1-c1ccc2ncnc(N(C)C)c2c1` belongs 1260 nM (active); to `O=C(NNc1cccc(Cl)n1)Nc1ccccc1Cl`, 2510 nM (active). Turning to `O=C(O)c1cccc(OCCO)c1`, the activity, negative = inhibition was -14.7% [at 11.4 µM] (inactive). Turning to `O=c1[nH]ncc2c3ccccc3n(Cc3ccccc3)c12`, the AC50 was 1000 nM (active). Regarding `Cc1cnc(CNc2nc(-c3ccccc3C(F)(F)F)nc3ccccc23)cn1`, the concentration at half-maximal activity (AC50) was 12600 nM (active). Same read-out and setting: to `CCOc1ccc(NC(=O)CN2CCN(S(=O)(=O)c3ccc(Cl)cc3)CC2)cc1` belongs 25100 nM (active). On the same count and under the same terms, for `Cc1cccc(-c2nnc(SCc3ccccc3)o2)c1` the value was 14100 nM (active); for `Cc1cc(C)c2c(-n3cccc3)n[nH]c2n1`, 3550 nM (active). In the case of `OC[C@@H]1O[C@@H](n2cnc3c(SCc4ccccc4)ncnc32)[C@@H](O)[C@H]1O`, the activity, negative = inhibition is -17.2% [at 2.29 µM] (inactive).

As for `CN1CCc2nc(N)nc(-c3nc(N)nc4c3CN(C)CC4)c2C1`, the activity, negative = inhibition is -3.87% [at 2.29 µM] (inactive). For the compound `Cc1cc([N+](=O)[O-])nn1CC(=O)NNC(=S)Nc1ccc(F)cc1`, the AC50 entry was “inactive”. As for `CCN(CC)C[C@@H](O)CN1CCCCc2nc(C)c(C)cc21`, the activity, negative = inhibition was -9.64% [at 11.4 µM] (inactive). With `COc1ccc(-c2ccc(N)[n+](CCCC(=O)O)n2)cc1`, the AC50 result is “inactive”. On the same count and under the same terms, for `O=C(Cc1ncc(C(F)(F)F)cc1Cl)Nc1cccc(Br)c1` the value was 17800 nM (active). Take `CC(=O)OCC(=O)[C@@]1(O)[C@H](C)C[C@@H]2[C@H]3CCC4=CC(=O)C=C[C@]4(C)[C@]3(F)[C@@H](O)C[C@@]21C`: the activity, negative = inhibition was -5.82% [at 25.6 µM] (inactive). `CCOc1ccc(N/N=C(/C#N)C(N)=O)cc1`: the AC50 is 5010 nM (active). Same read-out and setting: to `S=C(Nc1ccccc1)Nc1ccccc1C#Cc1ccccc1` belongs 501 nM (active); to `Cc1ccc(-c2cc(C(F)F)n3ncc(C(=O)Nc4c(C)nn(Cc5c(Cl)cccc5Cl)c4C)c3n2)cc1`, “inactive”.

Turning to `O=c1c2c(-c3ccc(Cl)cc3)csc2nc2n1CCC2`, the AC50 is 1260 nM (active).

In the case of `C#CCCCO/N=C1/C[C@@H](O)[C@@H](O)[C@@H]2[C@@H]3C(=O)N(CCC(=O)OCC)C(=O)[C@H]3CC[C@H]12`, the activity, negative = inhibition is -10.2% [at 11.4 µM] (inactive). For the compound `COc1cccc(-c2nccc(NCc3cccnc3)n2)c1`, the AC50 is 158 nM (active). Regarding `OCc1ccc(-c2nn(Cc3ccccc3)c3ccccc23)o1`, the AC50 is 1580 nM (active). For `CC(C)C(=O)N[C@@H]1CCCN1C(=O)/C=C\c1ccccc1`, the activity, negative = inhibition is 0.0238% [at 11.4 µM] (inactive). For `O=C1[C@H]2[C@H]3[C@H](O)[C@H](O)C/C(=N/OC[C@@H](O)COCc4ccco4)[C@@H]3CC[C@@H]2C(=O)N1C[C@@H]1CCCO1`, the activity, negative = inhibition was 6.9% [at 11.4 µM] (inactive). With `COc1ccc2[nH]cc(CCNc3ncnc4ccc(-c5cccnc5)cc34)c2c1`, the AC50 is 79.4 nM (active). On the same count and under the same terms, for `CCOC(=O)Cn1nnc2c(sc3nc4c(c(-c5ccc(Cl)cc5)c32)CCC4)c1=O` the value was 3160 nM (active).

With `Cc1cccc(C)c1NC(=O)[C@H](C)N`, the activity, negative = inhibition is -13.8% [at 25.6 µM] (inactive). For the compound `O=C(c1c(O)c2ccc(Cl)cc2[nH]c1=O)C1CC1`, the AC50 was 79.4 nM (active). With `Cc1ccc(NC(=O)CCC(=O)c2ccc(F)cc2)cc1Cl`, the AC50 was 6310 nM (active).

On to `CC1(C)CCC(NC(=O)[C@H](N)CCC(=O)O)CC1`, for which the AC50 entry is “inactive”.

In the case of `CSc1nc(-c2ccc(C)cc2)[nH]c1S(=O)(=O)c1ccccc1`, the AC50 is 14100 nM (active). Regarding `CN1CCC(=C2c3ccccc3Sc3ccccc32)CC1`, the AC50 result was “inactive”. The same measure, in the same setting: for `CC(Sc1nc(NCc2ccccc2)nc(N(C)C)n1)C(=O)Nc1ccccc1` (centres undefined) the value was “inactive”; for `COc1ccccc1N1CCN(CCCCN2C(=O)c3ccccc3C2=O)CC1`, “inactive”. Same read-out and setting: to `COn1c(SCc2ccc(C)cc2C)nc2ccccc2c1=O` belongs 8910 nM (active); to `COc1cc(NC(=O)Cc2c(C(=O)O)[nH]c3ccccc23)cc(OC)c1OC`, “inactive”. Regarding `CS(=O)(=O)Nc1cccc(-c2nc(NCc3cccs3)c3ccccc3n2)c1`, the AC50 was 1000 nM (active). Same read-out and setting: to `Cc1cc(C)n(-c2ccc(C(=O)Nc3cc(C(F)(F)F)ccc3N3CCOCC3)cc2)n1` belongs “inactive”; to `Cc1cc(Cl)ccc1NC(=O)CN1CCC(C(O)(c2ccccc2)c2ccccc2)CC1`, “inactive”; to `O=[N+]([O-])c1cccc(/C=N\Nc2ccc3ccccc3n2)c1O`, 794 nM (active). In the case of `O=C(Nc1cccc(-c2cn3cccnc3n2)c1)c1ccco1`, the AC50 is 31.6 nM (active). Same read-out and setting: for `N#Cc1cccc(NC(=O)N2CCCC3(CCN(C(=O)c4csnn4)CC3)C2)c1` the value was “inactive”; for `Cc1cccc(CNc2ccnc(-c3ccc(C(=O)N(C)C)cc3)n2)c1`, 25100 nM (active).

In the case of `O=C1CC(c2ccccc2)Cc2nc(N3CCc4ccccc4C3)ncc21` (centres undefined), the AC50 was 3550 nM (active). Consider `O=S(=O)(c1ccccc1)N1CCC2(CC1)CN(Cc1nccs1)C2`, for which the AC50 result was “inactive”. Still for that read-out and setting: for `c1ccc(CNc2nc(-c3ccoc3)nc3ccccc23)cc1` the value was 631 nM (active); for `Cc1cccc(CNc2ncncc2-c2cccnc2)c1`, 794 nM (active); for `Cn1c(SCc2nc3ccccc3n2CCO)nc2ccccc21`, 10000 nM (active). Still for that read-out and setting: to `NC(=O)CN1CCN(c2nc(-c3ccc(F)cc3)cs2)CC1` belongs 2510 nM (active). Same read-out and setting: to `CS(=O)(=O)Nc1cccc(-c2ccc3ncnc(Nc4ccc(F)cc4)c3c2)c1` belongs 794 nM (active); to `O=C(OC[C@@H](O)CO)c1ccccc1Nc1ccnc2cc(Cl)ccc12`, 5010 nM (active).

For the compound `CC(=O)N1CCC2(CC1)CCN(c1ccncc1)CC2`, the AC50 result was “inactive”. In the case of `CC(C)(C)c1ccc(OCC(=O)NNC(=O)CCc2ccccc2)cc1`, the AC50 result was “inactive”.
